Compound activity: PubChem, National Center for Advancing Translational Sciences (NCATS)
An excerpt weighted towards active compounds, which were near 11% of everything screened.
JMJD2A Tudor: JMJD2A Tudor domain (human) inhibition; AlphaScreen JMJD2A-Tudor / H3K4me3 peptide binding; Potency, µM (highest dose often 114 µM), inactives show at the top dose activity change, negative = inhibition, most hits filed as inhibitors; hit rate 4.4% among 390,000; AID 504339; note: % is set by controls: 0 for no effect and ±100 for the full control effect; nearly all actives have a fitted effect of over 50% in size
BAZ2B inh: BAZ2B (human) inhibition; Q9UIF8; Potency, µM (top dose mostly 114 µM), without a hit: at the highest dose activity change, negative = inhibition, most hits filed as inhibitors; AlphaScreen BAZ2B-H3K14Ac peptide displacement; hit rate 4.4% among 360,000; note: % is set by controls: 0 for no effect and ±100 for the full control effect; nearly all actives have a fitted effect of over 60% in size
Target sequence (Q9UIF8 whole entry, looked up): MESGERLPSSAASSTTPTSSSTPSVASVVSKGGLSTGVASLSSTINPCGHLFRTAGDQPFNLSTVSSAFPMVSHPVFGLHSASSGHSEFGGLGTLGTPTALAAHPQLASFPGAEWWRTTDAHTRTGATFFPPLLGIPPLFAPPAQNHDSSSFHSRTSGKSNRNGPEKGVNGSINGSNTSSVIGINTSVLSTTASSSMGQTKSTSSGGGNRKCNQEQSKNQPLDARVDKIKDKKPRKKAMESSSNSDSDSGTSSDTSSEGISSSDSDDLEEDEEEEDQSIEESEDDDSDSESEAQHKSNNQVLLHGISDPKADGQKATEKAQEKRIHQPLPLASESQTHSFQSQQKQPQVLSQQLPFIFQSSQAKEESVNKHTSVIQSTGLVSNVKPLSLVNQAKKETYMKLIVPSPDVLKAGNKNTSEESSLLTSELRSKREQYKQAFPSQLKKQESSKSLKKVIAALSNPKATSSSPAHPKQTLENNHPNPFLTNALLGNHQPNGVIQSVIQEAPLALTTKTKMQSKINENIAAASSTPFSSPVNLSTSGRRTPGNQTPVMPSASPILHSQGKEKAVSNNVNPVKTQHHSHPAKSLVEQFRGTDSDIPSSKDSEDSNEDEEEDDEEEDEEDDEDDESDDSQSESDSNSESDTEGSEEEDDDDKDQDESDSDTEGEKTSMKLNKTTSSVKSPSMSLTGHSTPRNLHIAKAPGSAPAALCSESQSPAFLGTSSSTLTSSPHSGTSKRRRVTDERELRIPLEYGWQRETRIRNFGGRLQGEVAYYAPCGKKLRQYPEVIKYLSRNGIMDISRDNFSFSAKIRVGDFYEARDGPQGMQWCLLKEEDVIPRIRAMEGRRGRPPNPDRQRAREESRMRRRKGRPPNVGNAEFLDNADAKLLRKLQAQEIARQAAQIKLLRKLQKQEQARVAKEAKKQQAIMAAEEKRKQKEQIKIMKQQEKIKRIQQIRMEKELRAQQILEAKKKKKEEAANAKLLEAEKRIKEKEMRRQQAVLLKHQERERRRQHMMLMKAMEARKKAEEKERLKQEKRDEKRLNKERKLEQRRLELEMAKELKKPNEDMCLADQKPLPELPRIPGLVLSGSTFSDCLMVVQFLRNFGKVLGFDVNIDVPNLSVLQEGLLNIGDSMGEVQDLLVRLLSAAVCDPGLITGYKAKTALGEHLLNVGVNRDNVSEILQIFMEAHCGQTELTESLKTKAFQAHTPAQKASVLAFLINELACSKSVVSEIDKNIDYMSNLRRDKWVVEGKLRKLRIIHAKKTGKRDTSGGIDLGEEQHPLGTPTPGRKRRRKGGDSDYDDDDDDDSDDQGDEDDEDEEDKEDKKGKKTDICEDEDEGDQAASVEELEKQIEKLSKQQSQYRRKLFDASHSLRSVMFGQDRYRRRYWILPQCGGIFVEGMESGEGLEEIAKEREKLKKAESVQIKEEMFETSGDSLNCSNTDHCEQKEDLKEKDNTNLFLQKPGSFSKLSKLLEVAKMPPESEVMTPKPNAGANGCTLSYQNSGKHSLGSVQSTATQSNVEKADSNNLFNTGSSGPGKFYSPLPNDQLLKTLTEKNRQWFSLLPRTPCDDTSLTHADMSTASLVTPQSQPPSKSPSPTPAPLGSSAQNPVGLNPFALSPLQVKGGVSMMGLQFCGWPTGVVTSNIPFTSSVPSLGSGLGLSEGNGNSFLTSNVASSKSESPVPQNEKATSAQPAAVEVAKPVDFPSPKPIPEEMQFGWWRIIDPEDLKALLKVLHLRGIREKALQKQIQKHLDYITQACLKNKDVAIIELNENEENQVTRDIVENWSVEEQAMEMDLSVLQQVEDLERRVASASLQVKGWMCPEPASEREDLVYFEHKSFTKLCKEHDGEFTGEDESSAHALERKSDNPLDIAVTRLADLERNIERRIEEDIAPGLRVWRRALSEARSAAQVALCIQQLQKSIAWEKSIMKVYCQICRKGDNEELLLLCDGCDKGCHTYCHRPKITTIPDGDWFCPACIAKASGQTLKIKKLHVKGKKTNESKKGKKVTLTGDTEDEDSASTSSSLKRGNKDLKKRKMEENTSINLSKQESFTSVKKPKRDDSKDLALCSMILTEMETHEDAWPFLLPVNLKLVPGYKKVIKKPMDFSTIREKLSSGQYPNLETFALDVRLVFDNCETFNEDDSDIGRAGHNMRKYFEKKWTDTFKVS
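BAZ2B 50 nM plus b-H3(5-23)K14Ac 50 nM, PBS pH 7.4/0.01% Tween-20, 30 min RT; compound added (max 110 uM), 30 min RT; streptavidin donor/Ni-chelate acceptor beads 10 ug/mL final, 20 min dark; AlphaScreen read.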
L3MBTL1 inh: blocks human L3MBTL1; AlphaScreen L3MBTL1–H3K9me1 peptide binding; Potency, µM (series often up to 57.1 µM), for inactives: at the top dose activity, negative = inhibition, hits mostly inhibitors; hit rate 0.66% among 230,000; Q9Y468; note: % is set by controls: 0 for no effect and ±100 for the full control effect; nearly all actives have a fitted effect of over 60% in size
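First, the protein-peptide complex forms for 30 min at room temperature (L3MBTL1 50 nM, biotinylated H3K9me1 peptide 75 nM). Next, compounds are pin-transferred and incubated 30 min. Finally, AlphaScreen beads are added and read after 30 min.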
HP1b binding inh: blocks HP1-beta chromodomain binding to methylated histone tails | AlphaScreen HP1-beta / biotin-H3K9me3 peptide binding | AID 540317 | hit rate 0.56% among 390,000 | Potency, µM (doses to about 114 µM), inactives show at the top dose activity change, negative = inhibition, hits mostly inhibitors; note: nearly all actives have a fitted effect of over 70% in size
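Compound inhibition of the preformed complex between 50 nM HP1-beta and 50 nM biotinylated H3K9me3 peptide was read by AlphaScreen. Buffer was PBS pH 7.4 with 0.01% Tween-20. Incubations ran 30 min at room temperature, with 10 ug/mL donor/acceptor beads.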
G9a block: inhibitors of human histone lysine methyltransferase G9a. Q96KQ7. hit rate 8.8% among 350,000. G9a H3K9 monomethylation, AlphaScreen, 2 h. Potency, µM (top dose mostly 102 µM), inactives show at the top dose activity, negative = inhibition, most hits filed as inhibitors; note: % is set by controls: 0 for no effect and ±100 for the full control effect; nearly all actives have a fitted effect of over 75% in size
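Using a bead-based AlphaScreen, monomethylated H3K9 product from 2 h room-temperature reactions (G9a 20 nM, peptide 500 nM, SAM 20 uM) was detected with 0.5 ug/mL rabbit anti-H3K9me1 antibody.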
Starred values were filed as active, the others as inactive; [ ] = dose if it differs, or a comment. Calls come from the whole dose curve; as a rule, active = well fitted inhibition curve with a large enough effect; inconclusive = small, poorly fitted or top-dose-only effect; inactive = no such curve, though single readings can be large or run the other way. Potency is the fitted concentration of half-maximal effect.

How did CCOC(=O)CNC(=O)Cn1cnc2c(oc3ccccc32)c1=O do in these assays?
JMJD2A Tudor: 4%; BAZ2B inh: 1%; HP1b binding inh: 34%; G9a block: 37%[59 µM]

Results for Cc1c(Cl)cccc1-n1ncc(C(=O)NC2CCCC2)c1C1CCN(C(=O)OC(C)(C)C)CC1 ?
JMJD2A Tudor: -30%; BAZ2B inh: 7%[57.1 µM]; HP1b binding inh: -6%; G9a block: -10%[59 µM]

How did O=C1c2ccccc2-c2onc3c(Br)cc(NC4CCCCC4)c1c23 do in these assays?
JMJD2A Tudor: -34%; BAZ2B inh: -25%; HP1b binding inh: -8%; G9a block: -33%[59 µM]

How did O=C1C2Sc3[nH]c(=O)sc3C(c3ccccc3)C2C(=O)N1c1ccccc1 (centres undefined) do in these assays?
JMJD2A Tudor: -33%; BAZ2B inh: inconclusive; L3MBTL1 inh: 10%; HP1b binding inh: 4%; G9a block: -4%[0.501 µM]

What do the screens show for `CCOC(=O)N1CCN(S(=O)(=O)CCNC(=O)c2ccccc2)CC1`?
JMJD2A Tudor: -12%; BAZ2B inh: -2%; L3MBTL1 inh: 3%; HP1b binding inh: -11%; G9a block: -28%

How did COc1c(Br)cc(Br)cc1/C=N/NC(=O)c1cccnc1 do in these assays?
JMJD2A Tudor: -7%; BAZ2B inh: -4%; L3MBTL1 inh: 4%; HP1b binding inh: 50%; G9a block: -11%[59 µM]

How did O=S1(=O)N=C(SCCO)c2ccccc21 do in these assays?
JMJD2A Tudor: inconclusive; BAZ2B inh: inconclusive; L3MBTL1 inh: 6%; HP1b binding inh: 35%; G9a block: 79µM*

How did COc1ccc(COC(=O)Nc2c(SC)nsc2SC)cc1 do in these assays?
JMJD2A Tudor: -9%; BAZ2B inh: 5%; L3MBTL1 inh: -6%; HP1b binding inh: 35%; G9a block: -31%

Results for Cc1cccc(NC(=O)C(=O)N/N=C/c2ccncc2)c1 ?
JMJD2A Tudor: -10%; BAZ2B inh: -10%; L3MBTL1 inh: 3%; HP1b binding inh: 33%; G9a block: inconclusive

What do the screens show for `CN1CCN(CCCNC(=O)Cn2c(-c3cccs3)cc3cc(Cl)ccc32)CC1`?
JMJD2A Tudor: -33%; BAZ2B inh: -37%; HP1b binding inh: -6%; G9a block: inconclusive

How did CCOC(=O)c1cnc2ccc(C(=O)OC)cc2c1Nc1ccccc1CC do in these assays?
JMJD2A Tudor: 8%; BAZ2B inh: 47%; HP1b binding inh: 57%; G9a block: 23%[59 µM]

How did CCOc1cc(C2CC(=O)NC(SCC)=C2C#N)ccc1O (centres undefined) do in these assays?
JMJD2A Tudor: -4%; BAZ2B inh: -4%; HP1b binding inh: 41%; G9a block: 50µM*

How did CCCCn1c(NCc2ccc(N(C)C)cc2)nc2ccccc21 do in these assays?
JMJD2A Tudor: 40µM*; BAZ2B inh: 40µM*; L3MBTL1 inh: inconclusive; HP1b binding inh: inconclusive; G9a block: inconclusive

Results for Cc1ccn2c(Nc3ccc(C(C)C)cc3)c(-c3cccs3)nc2c1 ?
JMJD2A Tudor: -20%; BAZ2B inh: -7%; HP1b binding inh: 22%; G9a block: inconclusive

Results for C=CCc1cc(Cl)ccc1OCCOCCNC(C)CC (centres undefined) ?
JMJD2A Tudor: 1.4µM*; BAZ2B inh: 50µM*; L3MBTL1 inh: 8%; HP1b binding inh: inconclusive; G9a block: 10µM*

What do the screens show for `O=C(Cn1c(=O)c2cccn2c2ccc(F)cc21)NCCCN1CCN(c2ccccc2F)CC1`?
JMJD2A Tudor: -20%; BAZ2B inh: -31%; HP1b binding inh: 25%; G9a block: 45µM*

How did Cc1ccccc1OCc1n[nH]c(=S)n1-c1cccc(Cl)c1 do in these assays?
JMJD2A Tudor: -25%; BAZ2B inh: -28%; L3MBTL1 inh: -14%; HP1b binding inh: 37%; G9a block: 11µM*

What do the screens show for `Cc1sc(N/N=C/c2cccnc2)nc1-c1ccccc1`?
JMJD2A Tudor: 50µM*; BAZ2B inh: inconclusive; L3MBTL1 inh: -19%; HP1b binding inh: -7%

How did O=C1/C(=C/c2ccncc2)SC(=S)N1Cc1ccccc1 do in these assays?
JMJD2A Tudor: 25µM*; BAZ2B inh: 11µM*; L3MBTL1 inh: -26%; HP1b binding inh: 45µM*

How did CCc1cc(SC#N)cc(C)c1NC(=O)CCl do in these assays?
JMJD2A Tudor: -5%; BAZ2B inh: -24%; L3MBTL1 inh: -8%; HP1b binding inh: 47%; G9a block: 40µM*

How did O=C(Cn1c(=O)n(-c2ccccc2)c(=O)c2c3c(sc21)CCC3)c1ccc(F)cc1 do in these assays?
JMJD2A Tudor: -19%; BAZ2B inh: 1%; HP1b binding inh: 4%; G9a block: -23%[59 µM]

Results for O=C1NN(c2ccc(F)cc2)C(=O)/C1=C/c1cccs1 ?
JMJD2A Tudor: -32%; BAZ2B inh: -36%; L3MBTL1 inh: -17%; HP1b binding inh: -17%; G9a block: 45µM*

How did Cc1ccc(Nc2nc(N)nc(CN3CCN(C)CC3)n2)cc1C do in these assays?
BAZ2B inh: 12%; L3MBTL1 inh: 8%; G9a block: inconclusive

How did S=C(NC1CCCC1)N1CCN(c2ccccn2)CC1 do in these assays?
JMJD2A Tudor: -20%; BAZ2B inh: 4%; L3MBTL1 inh: 3%; HP1b binding inh: 10%; G9a block: 3%

How did Cc1cccc(-n2c(C)cc(C(=O)C(=O)Nc3ccccc3F)c2C)c1C do in these assays?
JMJD2A Tudor: -17%; BAZ2B inh: -38%; HP1b binding inh: 10%; G9a block: -24%[59 µM]

How did Cc1ccc(NC(=O)Cn2c(=O)n(Cc3ccco3)c(=O)c3oc4ccccc4c32)cc1C do in these assays?
JMJD2A Tudor: -4%; BAZ2B inh: -15%; HP1b binding inh: 40%; G9a block: 2%[59 µM]

How did O=C(O)c1ccccc1Nc1ccc([N+](=O)[O-])cc1C(=O)O do in these assays?
JMJD2A Tudor: 32µM*; BAZ2B inh: inconclusive; HP1b binding inh: -5%; G9a block: 32µM*

What do the screens show for `CCOC(=O)Cc1csc(NC(=O)/C=C/c2ccco2)n1`?
JMJD2A Tudor: -22%; BAZ2B inh: -28%; HP1b binding inh: 20%; G9a block: 50µM*

What do the screens show for `CN(C)c1ccc(C2C3CCCc4ccccc4C3=NN2C)cc1` (centres undefined)?
JMJD2A Tudor: 25µM*; BAZ2B inh: 32µM*; L3MBTL1 inh: inconclusive; HP1b binding inh: inconclusive; G9a block: 10µM*

Results for C#CCN[C@@H]1CCc2ccccc21 ?
G9a block: -27%[12.7 µM]
